# Results filed as inconclusive are left out. A call without a number means that no potency is given here. Active and inactive are the calls of the source. Calls follow the shape of the dose curve; as a rule, active = well fitted cell-killing curve with a large enough effect; inconclusive = small, poorly fitted or top-dose-only effect, or effect the other way; inactive = flat fitted curve, though single readings scatter.
# Experiment: Cell viability assay in S16 Pmp22-HiBiT cells - Confirmatory screen
# Settings: S16 Schwann Pmp22-HiBiT viability, CellTiter-Glo, 24 h; series mostly up to 27.9 µM
# Description: Assay Provider: Jim Inglese Ph.D. National Center for Advancing Translational Science, National Institutes of Health, Rockville, MD CMT is a heterogeneous group of neurological disorders that affect approximately 1 in 2,500 people. In particular, the most common form of CMT, CMT1A is genetically linked to the duplication of the PMP22 gene which leads to Schwann cell overexpression, thus manifesting itself as a typical case of dose-sensitive diseases. To identify small molecule compounds that can mediate the expression of PMP22 we developed a phenotypic assay screening strategy by utilizing genome editing techniques to construct Schwann cell lines containing novel reporter technology to monitor the transcriptional or translational regulation of PMP22. For high sensitivity we use a bioluminescent reporter system embedded in the 3' UTR of the PMP22 gene (S16(c9) Pmp22-F2sN) to identify compounds that inhibit gene expression. […] We can further discriminate the effect of all transcriptionally active molecules on PMP22 translation or stability with an assay that incorporates a short NLuc peptide (HiBiT) at the C-terminus of expressed PMP22 (S16(f8) PMP22-HiBiT) allowing alpha complementation and luminescence detection of membrane-associated PMP22 protein. These assays were screened against the NCATS Sytravon Library Collection. Miniaturization of these assays to 1536-well plate format for quantitative high throughput screening (qHTS) yielded rich data sets immediately from the qHTS assay (S16(c9) Pmp22-F2sN), when compared with data from a cell viability assay (Cell TiterGlo) to identify compounds that decreased the output signals through cellular toxicity to streamline the selection process of actives for subsequent characterization using the HiBiT assay (S16(f8) PMP22-HiBiT).
# Cell viability assay in S16 Pmp22-HiBiT cells PROTOCOL TABLE (format as described by Inglese J, Shamu CE and Guy RK. 2007) SEQUENCE No. (e.g., 1, 2, 3, etc.); PARAMETER (e.g., Cells, Incubation, Reagent, etc.); VALUE and DESCRIPTION. 1. Cells. Add 500-1,000 cells in 4 uL in growth media (DMEM High Glucose, No Phenol Red media + 10% heat-inactivated FBS + 1% Pen/Strep supplemented media) per well into Greiner 1536-well white/solid bottom high base, TC-treated plates. 2. Compounds. Library compounds and controls added at 23nL per well, transferred by Pin Tool. 3. Incubation. Incubate plates at 37C, 5% CO2, 95% RH for 24 h. 4. Reagent. Add 3uL CellTiter-Glo per well of Greiner 1536-well plates. 5. Incubation. Incubate plates at room temperature for 15 min., protect from light. 6. Detector. Luminescence measured using CCD-based camera (Viewlux). NOTES (numbers refer to Sequence numbers above; values are from representative experiments) 6. Luminescence Read: Clear filter; Exposure = 1 sec, Gain = High, Speed = Slow, Binning = 2X REFERENCES: 1. Inglese J, Shamu CE and Guy RK, Reporting data from high throughput screening of small molecule libraries, Nature Chemical Biology, 2007, 3(8): 438-441. doi.org/10.1038/nchembio0807-438 2. Yasgar A, Shinn P, Jadhav A, Auld DS, Michael S, Zheng W, Austin CP, Inglese J and Simeonov A, Compound Management for Quantitative High-Throughput Screening. J. Assoc. Lab. Auto., 2008, 13: 79-89. doi: 10.1016/j.jala.2007.12.004
row,SMILES,Potency
1,CCOc1cc(CNc2ccc(O)cc2)cc(Br)c1OCc1ccccc1,inactive
2,Cc1cc(C)c(NC(=O)Cn2c(=O)n(Cc3ccco3)c(=O)c3ccc(C(=O)NC4CCCC4)cc32)c(C)c1,inactive
3,COc1ccc(Br)c2c1-c1nc(NC(=O)c3cccc(C)c3)sc1C2,inactive
4,O=C(Cn1c(-c2cccs2)cc2ccccc21)NCCCN1CCN(c2ccc(F)cc2)CC1,inactive
5,O=C(Cn1c(-c2cccs2)cc2cc(F)ccc21)NCCCN1CCN(c2ccccc2F)CC1,inactive
6,COc1ccc(NC(=O)CCS(=O)(=O)c2nc(-c3cccs3)cc(C(F)(F)F)n2)cc1,inactive
7,CCN(CC)CCNC(=O)c1cc(-c2ccc(Br)s2)nc2ccccc12,10.2 µM (active)
8,CCC(=O)C1=C(c2cccc([N+](=O)[O-])c2)N(C(=O)CC)n2c(nnc2C2CCCCC2)S1,inactive
9,CCS(=O)(=O)c1ncc(Cl)c(C(=O)Nc2c(C(=O)c3ccc(C)cc3)oc3ccccc23)n1,inactive
10,COc1ccccc1CNC(=O)CSc1nnc(C)c2c(C)n(-c3ccccc3)nc12,inactive
11,COC(=O)c1c(-c2ccc(Cl)cc2)noc1N1CCN(c2cccc(C(F)(F)F)c2)CC1,10.2 µM (active)
12,CCOCCCNC(=O)c1ccc(-n2c(-c3ccccc3)cc3c2CCC(C)C3)cc1 (stereo not given),inactive
13,CCN(CC)c1ccc(NC(=O)C2COc3ccc(OC)cc3C2)c(C)c1 (stereo not given),inactive
14,CCOc1ccc(C(=O)c2cnc3ccc(Cl)cc3c2S(=O)(=O)c2ccc(C)cc2)cc1,inactive
15,COCCCNC(=O)c1ccc(-n2c(-c3ccccc3)cc3c2CCC(C)C3)cc1 (stereo not given),inactive
16,COc1ccccc1NC(=O)Cn1c(=O)n(-c2cccc(Cl)c2)c(=O)c2sc3ccccc3c21,12.9 µM (active)
17,Cc1cc(NC(=O)C2CCCN(S(=O)(=O)c3cccc4nonc34)C2)ccc1Br (stereo not given),inactive
18,COc1cccc(-n2c(SCC(=O)c3ccc(Cl)cc3)nc3c([nH]c4ccccc43)c2=O)c1,10.2 µM (active)
19,COc1ccccc1Nc1nn2c(=O)c3ccc(C(=O)Nc4ccc(F)cc4)cc3nc2s1,7.24 µM (active)
20,Cc1ccc(C)c(NC(=O)Cn2c(=O)n(Cc3ccc4c(c3)OCO4)c(=O)c3ccc(C(=O)NC4CCCCC4)cc32)c1,inactive

row,SMILES,Potency
1,Clc1cccc(-c2noc3ncnc(NC4CCCCC4)c23)c1,inactive
2,Cc1cccc(CS(=O)(=O)c2ncc(Cl)c(C(=O)Nc3nc4ccc(F)cc4s3)n2)c1,14.5 µM (active)
3,O=S(=O)(NCC(c1ccco1)S(=O)(=O)c1cccs1)c1ccc(Cl)cc1 (stereo not given),inactive
4,COc1ccc(NC(=O)Cn2c(=O)n(CCC(=O)NCc3ccccc3OC)c(=O)c3ccccc32)cc1Cl,16.2 µM (active)
5,COc1ccc(-c2cc(C(F)(F)F)nc(S(C)(=O)=O)n2)cc1,18.2 µM (active)
6,COc1ccc(NC(=O)c2oc3ccccc3c2NC(=O)Cc2ccc(F)cc2)c(OC)c1,inactive
7,CCC(Sc1nc2ccccc2c2nc(-c3ccccc3)nn12)C(=O)Nc1cccc(OC)c1 (stereo not given),inactive
8,Cc1ccc(NC(=O)N2CCc3cc(S(=O)(=O)N4CCC(C)CC4)ccc32)cc1F,inactive
9,COc1ccccc1Nc1c2c(nc3ccc(NC(=O)/C=C/c4cccc(OC)c4OC)cc13)CCCC2,5.13 µM (active)
10,COc1ccc(Cl)cc1NC(=O)CCCS(=O)(=O)c1nc(-c2ccc(OC)c(OC)c2)cc(C(F)(F)F)n1,6.45 µM (active)
11,CCOC(=O)c1c(NC(=O)c2nc(S(C)(=O)=O)ncc2Cl)sc(C(C)=O)c1C,4.57 µM (active)
12,COC(=O)c1ccccc1NC(=O)c1nc(S(=O)(=O)Cc2cccc(C)c2)ncc1Cl,inactive
13,CCCn1c(=N)c(C(=O)NC(C)c2ccccc2)cc2c(=O)n3ccccc3nc21 (stereo not given),inactive
14,Cc1ccccc1S(=O)(=O)Cc1ccc(C(=O)N2CCN(c3cccc(Cl)c3)CC2)o1,inactive
15,CCc1ccc(C(=O)c2cn(CC(=O)Nc3ccc4c(c3)OCO4)c3ccc(CC)cc3c2=O)cc1,14.5 µM (active)
16,O=C(CCS(=O)(=O)c1nc(-c2cccs2)cc(C(F)(F)F)n1)Nc1ccc(OC(F)(F)F)cc1,inactive
17,O=C(Cn1c(-c2cccs2)cc2cc(F)ccc21)NCCCN1CCN(c2ccc(F)cc2)CC1,inactive
18,CCC(=O)C1=C(c2cccc([N+](=O)[O-])c2)N(C(=O)CC)n2c(nnc2-c2ccccc2)S1,inactive
19,Cc1c(Cl)cccc1NC(=O)c1oc2ccc(S(=O)(=O)N3CCC4(CC3)OCCO4)cc2c1C,inactive
20,CCC(C)NC(=O)C1CCN(C(=O)c2cc3sccc3n2Cc2ccc(Cl)cc2)CC1 (stereo not given),11.5 µM (active)

# Source: PubChem BioAssay AID1508648 (National Center for Advancing Translational Sciences (NCATS), 2021)
